From PubChem BioAssay AID1527 (The Scripps Research Institute Molecular Screening Center, 2009)
Among all 290,000 compounds or so, about 2,600 (0.9%) were called active. The full list was thinned out, with actives kept by preference. Unmarked numbers belong to inactive results.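 Rule for the calls: active = inhibition above the mean of all tested compounds plus 3 SD, cutoff set per screening run (cut at about 7.5% in these data); inactive = the rest.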

What follows are compounds tested on VIM-2 metallo-beta-lactamase (Pseudomonas aeruginosa) (assay: inhibition of VIM-2 nitrocefin hydrolysis – biochemical, epi-absorbance readout, Pseudomonas aeruginosa enzyme, primary screen (AID 1527;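 note: red hydrolysis product quenches plate fluorescence so inhibitors raise well fluorescence; 0% = enzyme with DMSO and 100% = DMSO without enzyme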)). Conditions: purified VIM-2, nitrocefin hydrolysis, epi-absorbance fluorescence; at 5.6 µM; active compounds read high.

Row | Compound | inhibition
1 | O=C(O)CS/C(=C\c1ccc(F)cc1)c1nc2ccccc2s1 | 2.23%
2 | CCCCn1c(SCC(=O)N2CCOCC2)nc2c1c(=O)n(C)c(=O)n2C | 1.45%
3 | COc1cc(CN2CCN(Cc3ccc(C)cc3)CC2)c([N+](=O)[O-])cc1OC | 0.03%
4 | CN1CCN(C(=O)CCc2ncc(C(F)(F)F)cc2Cl)CC1 | 7.72% (active)
5 | CCOc1c(OC)cccc1C(=O)NCC1(c2ccccc2)CCCC1 | -2.24%
6 | CC(=O)Nc1ccccc1Sc1ccc2c3c(cccc13)C(=O)N(c1ccc(C)cc1)C2=O | -3.98%
7 | COc1ccccc1NC(=O)CCN1CCN(c2ccc(Cl)cc2)CC1 | 0.08%
8 | Cc1ccc2nc(C)c3c(c2c1)N(c1ccccc1)CC3 | 14.6% (active)
9 | CCC(CC)c1nnc(NS(=O)(=O)Cc2ccccc2)s1 | -1.98%
10 | CN(CC(=O)NCc1ccncc1)S(=O)(=O)c1ccc(Br)cc1 | -1.28%
11 | Cc1cccn2c(=O)c3cc(C(=O)NCC4CCCO4)c(=N)n(Cc4ccc(F)cc4)c3nc12 (stereo not drawn) | 5.79%
12 | COCCNc1ccc(-c2n[nH]c(=O)c3ccccc23)cc1[N+](=O)[O-] | 10.5% (active)
13 | CC(=O)Nc1ccc(Nc2c3ccccc3nc3ccccc23)cc1 | 9.49% (active)
14 | CCN(CC)c1ccc2cc(C(N)=O)/c(=N\NC(=O)c3ccncc3)oc2c1 | 17.2% (active)
15 | O=C1c2ccccc2C(=O)N1c1cccc2ccccc12 | -0.93%
16 | COc1ccc(/C=C2\SC(=S)N(CCC(=O)Nc3ccccn3)C2=O)cc1OC | -0.57%
17 | CC(Nc1nc(N2CCOCC2)nc2ccccc12)c1ccccc1 (stereo not drawn) | -1.07%
18 | Cc1ccc(CN(N=Nc2nonc2N)c2nonc2N)c(C)c1 | -1.22%
19 | CC(Nc1nc(N2CCN(CCO)CC2)nc2ccccc12)c1ccccc1 (stereo not drawn) | -0.41%
20 | CCCCN(C)CCCNC(=O)c1cc(-c2cccs2)nc2ccccc12 | -1.4%
21 | CCCn1c(SCC(N)=O)nnc1C(C)C | -1.77%
22 | CCCCc1cc(=O)oc2c(C)c(OCC(=O)N3CCC(C(N)=O)CC3)ccc12 | -1.28%
23 | CCOC(=O)[C@@H]1[C@H]2COc3cc(OC)ccc3[C@H]2N2C(=O)N(c3ccc(F)cc3)C(=O)[C@]12C | -2.77%
24 | COc1ccc(S(=O)(=O)N2CCN(C)CC2)c(C)c1 | 1.39%

Row | Compound | inhibition
25 | COc1cccc(NC(=O)C(=O)c2cn(CC(=O)N3CCOCC3)c3ccccc23)c1 | 1.81%
26 | COc1ccc(CNC(=O)c2cc(C(=O)C3CC3)c[nH]2)cc1 | -2.31%
27 | CCCc1cc(=O)oc2c(C)c(OCC(=O)N3CCC(C(=O)O)CC3)ccc12 | -1.65%
28 | CCC(=O)N1c2ccc(S(=O)(=O)NCc3ccco3)cc2CC1C (stereo not drawn) | -0.12%
29 | Cc1cc(C)c2nc3nc(C)cc(C)c3c(N)c2c1 | 23.4% (active)
30 | CN(C)CCCN(C(=O)c1ccc(S(=O)(=O)N2CCCc3ccccc32)cc1)c1nc2ccc(F)cc2s1 | -1.07%
31 | Cc1cccn2cc(-c3cccc(S(=O)(=O)N4CCCCC4)c3)nc12 | -0.51%
32 | Cc1ccc(Oc2nc3ccccc3n3c(C)nnc23)cc1 | 0.26%
33 | CCN(CC)C(=O)CSC(Nc1cccc(F)c1)=C(C#N)C#N | -4.85%
34 | Cn1c(C(=O)NCCc2ccsc2)cc2c(=O)n(C)c3ccccc3c21 | 4.63%
35 | Cc1c(OC(C)C(=O)N[C@@H](Cc2ccccc2)C(=O)O)ccc2c3c(c(=O)oc12)CCCC3 (stereo partly drawn) | 6.52%
36 | Cc1[nH]n(-c2ccccc2)c(=O)c1N=Nc1ccccc1C(=O)N1CCCCC1 | -0.74%
37 | COc1ccc(-c2csc3ncnc(N4CCN(S(=O)(=O)c5ccccc5C#N)CC4)c23)cc1 | -2%
38 | S=c1[nH]nc(COc2ccccc2)n1-c1ccccc1 | -1.69%
39 | COc1ccc(Cc2nnc(NC(=O)Cc3cccs3)s2)cc1 | -3.71%
40 | Cc1cccn2c(=O)c3cc(C(=O)NC4CCCCC4)sc3nc12 | 8.99% (active)
41 | CCN1CCN(CCNC(=O)c2ccc(/C=C3/Sc4ccccc4N(Cc4cccc(C)c4)C3=O)cc2)CC1 | -2.77%
42 | O=C(Cc1cccs1)Nc1nnc(SCc2ccc(F)cc2)s1 | 0.7%
43 | NC(=O)C1CCN(C(=O)COc2ccc3c4c(c(=O)oc3c2)CCC4)CC1 | 14.1% (active)
44 | CN1CCC(OC(=O)COc2ccc(Cl)cc2Cl)CC1 | 4.57%
45 | CCOC(=O)C1(Cc2ccccc2C)CCCN(C(=O)CCc2c(C)noc2C)C1 (stereo not drawn) | 0.38%
46 | CNC(=O)c1ccsc1NC(=O)c1ccc(S(=O)(=O)N2CCOCC2)cc1 | 18.2% (active)
47 | Nc1c(C(=O)c2cccs2)sc2nsc(SCCN3CCCCC3)c12 | 13.6% (active)
48 | CCN(CC)CCCNC(=O)COc1ccc2oc3c(c2c1)CCCC3 | -0.12%

Row | Compound | inhibition
49 | COc1ccc(NS(=O)(=O)c2cc3c(cc2C)N(C(C)=O)CCO3)cc1 | -3.48%
50 | Cc1ccc(S(=O)(=O)N(C)C)cc1NC(=O)c1n[nH]c(=O)c2ccccc12 | -0.87%
51 | CCN1CCN(c2ccc(NC(=O)c3cnccn3)cc2)CC1 | 11.1% (active)
52 | CCc1ccc(C2N3CC4([N+](=O)[O-])CN2CC([N+](=O)[O-])(C3)C4(C)C)cc1 (stereo not drawn) | -3.1%
53 | O=C(CCl)NNc1nc(-c2ccccc2)c2cc(Cl)ccc2n1 | -3.67%
54 | Cc1cnc(C(=O)OCc2c(C)cc(C(C)(C)C)cc2C)cn1 | 0.21%
55 | CCOCCCNc1c(CC)c(C)c(C#N)c2nc3ccccc3n12 | 12.7% (active)
56 | Cc1cc(C)c2c(n1)nn1c(N3CCOCC3)cc(C)nc21 | 16.1% (active)
57 | CCOC(=O)N1CCN(C(=O)C2CCN(S(=O)(=O)c3cc(Cl)ccc3OCC)CC2)CC1 | -1.98%
58 | COC(=O)c1ccc(NC(=O)c2cc3c(CO)cnc(C)c3oc2=Nc2cccc(C(N)=O)c2)cc1 | -0.03%
59 | CCn1c(=O)n(CC)c2cc(N3CCCC3)c(NC(=O)c3ccccc3Br)cc21 | 0.64%
60 | Nc1cccc2c1C(=O)N(Cc1nnc(-c3ccccc3Br)o1)C2=O | 13.6% (active)
61 | Cc1cc(=O)oc2c3c(cc(OCC(=O)N[C@H](C(=O)O)c4ccccc4)c12)OC(C)(C)CC3 | 1.96%
62 | Cc1cc(Cl)ccc1OCCCC(=O)NCc1ccncc1 | -1.05%
63 | Cc1cc(=O)oc2c(C(=O)c3ccccc3)c(OCC(N)=O)ccc12 | -0.26%
64 | C[C@@H](Nc1nc(-c2ccccc2)nc2c1oc1ccccc12)C(=O)O | -1.13%
65 | COc1ccccc1OCCn1c(SCC(N)=O)nc2ccccc21 | -0.1%
66 | Cc1ccccc1-c1n[nH]c(=S)n1/N=C/c1ccc(-c2ccccc2Br)o1 | -6.24%
67 | Cn1c(C(=O)NCCCN2CCN(c3cccc(Cl)c3)CC2)cc2c(=O)n(C)c3ccccc3c21 | -1.03%
68 | CCN(CCn1cccn1)Cc1nc(-c2ccc(C(=O)OC)cc2)no1 | 0.55%
69 | O=C(NC1CC1)c1ccc2c(c1)NC(=O)c1ccccc1S2 | 1.27%
70 | O=C(CNC(=O)OCc1ccccc1)Oc1cc2oc(=O)cc(-c3ccccc3)c2cc1Cl | 2.38%
71 | Cc1ccccc1NC(=O)C1CCN(C(=O)NC2CCCCC2)CC1 | -1.56%
72 | Cn1c(=O)c(Sc2ccc(Cl)cc2)c(O)c2ccccc21 | -2.02%

Row | Compound | inhibition
73 | COc1ccc(COC(=O)c2ccc(Cl)c(S(=O)(=O)N3CCOCC3)c2)cc1F | -3.64%
74 | C=CCn1c(SCc2ccc(C(=O)NCCO)cc2)nc2ccccc2c1=O | 9.03% (active)
75 | CN1CCN(c2nc(Nc3ccc(O)cc3)nc3ccccc23)CC1 | 12.2% (active)
76 | Cc1cc(C)c([N+](=O)[O-])cc1-c1ccc(/C=N/NC(=O)c2nonc2N)o1 | -3.27%
77 | COc1ccc(/C=N/Nc2nc3ccccc3o2)cc1OC | -2.44%
78 | CCn1c(=N)c(C(=O)NCCCOC)cc2c(=O)n3cccc(C)c3nc21 | 10.5% (active)
79 | CCOC(=O)C1CCN(c2ncnc3c2oc2ccc(Br)cc23)CC1 | -2.16%
80 | O=C(NNC(=S)NCCCN1CCOCC1)c1ccncc1 | 6.22%
81 | Cc1cc(=O)oc(C)c1C(=O)NCCN(C)Cc1ccccc1 | -1.11%
82 | COc1ccc(C2=NS(=O)(=O)N(C)C(C(=O)N(C)Cc3ccccc3)=C2)cc1 | -0.5%
83 | COc1ccc(C)cc1S(=O)(=O)N(CC(=O)Nc1cccc([N+](=O)[O-])c1)c1ccc(C)cc1 | -0.96%
84 | Cn1c(C(=O)N2CCC(C(N)=O)CC2)cc2c(=O)n(C)c3ccccc3c21 | 2.96%
85 | O=C(CCc1ccccc1)NNC(=O)COc1ccc(Cl)cc1 | -4.89%
86 | COc1ccc(Cc2nnc(NS(=O)(=O)Cc3ccccc3)s2)cc1 | 13.9% (active)
87 | Cc1ccc(C)c(CN2CCC(CNC(=O)Nc3ccc(C)c(F)c3)CC2)c1 | -1.95%
88 | Fc1ccc(-c2ccc(-c3nn4c(-c5ccco5)nnc4s3)o2)cc1 | -1.72%
89 | O=C(N/N=C/c1cccnc1)c1ccc(NC(=O)c2ccc(F)cc2)cc1 | -0.77%
90 | COc1ccc(S(=O)(=O)N2CCN(C(=O)N(C)C)C2C)cc1 (stereo not drawn) | -2.86%
91 | CC(=O)c1cccc(NC(=O)COc2ccc(S(=O)(=O)N3CCOCC3)cc2)c1 | -2.94%
92 | CN(C)Cc1c(O)ccc2c(=O)c(-c3ccccc3Cl)coc12 | -1.33%
93 | Cc1sc2ncn(CC(=O)NCCCC(=O)NCc3ccc(F)cc3)c(=O)c2c1C | 0.04%
